# AMA1-RON2 inh = qHTS for Inhibitors of AMA1-RON; Towards Development of Antimalarial Drug Lead: Primary Screen; Potency, µM (top dose mostly 58.2 µM), inactives show top-dose activity change, negative = inhibition, actives largely listed as inhibitors; actives 0.2% (n = 360,000); AID 720542, 2013; AlphaScreen AMA1-biotinylated RON2 peptide binding; Plasmodium falciparum AMA1 (3D7) - RON2 peptide interaction;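 note: 0% = vehicle wells and -100% = peptide control; nearly all actives have a fitted effect of over 45% in size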
#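 AMA1 (3D7) with his tag at 25 nM final met compounds first, then biotinylated RON2 peptide at 25 nM; detection used donor plus acceptor beads, 10 µg/mL apiece, read by AlphaScreen after 30 min at room temperature.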
# TbPYK inhibitor = qHTS of Trypanosoma Brucei Inhibitors | TbPYK enzyme, Kinase-Glo Plus ATP luminescence, 45 min | Potency, µM (doses to about 76.8 µM), without a hit: at the top dose activity, negative = inhibition, hits mostly inhibitors | actives 0.12% (n = 410,000) | AID 624173, 2012; note: nearly all actives have a fitted effect of over 50% in size
#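 Activity of T. brucei pyruvate kinase was followed by Kinase-Glo Plus luminescence after the enzyme reacted 45 min at room temperature with 130 uM ADP (final) and substrate. Test compounds were added before ADP at multiple concentrations.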
# RE007 growth inh = qHTS Assay for Inhibitors of the HIV-1 protein Vpr; S. pombe RE007 Vpr strain, BacTiter-Glo ATP luminescence, 24 h; actives 0.21% (n = 360,000); Potency, µM (doses to about 92.2 µM), for the others: top-dose activity change, negative = less growth, actives largely listed as inhibitors; active = well fitted falling curve with a large enough effect; inconclusive = small, poorly fitted or top-dose-only effect; inactive = no such curve, though single readings can be large or run the other way; note: nearly all actives have a fitted effect of over 50% in size
#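 Fission yeast RE007 carrying one integrated HIV-1 vpr copy, seeded at OD 0.01 in PMG+AL medium with 23 nL pinned compound. Grown 24 h at 30 degrees; viability read by BacTiter-Glo luminescence after 5 min.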
# Sm TGR block = qHTS Assay for the Inhibitors of Schistosoma Mansoni Peroxiredoxins | Schistosoma mansoni thioredoxin glutathione reductase (TGR), Q962Y6 | purified TGR, DTNB reduction, TNB absorbance 405 nm | Potency, µM (highest dose often 114 µM), for the others: at the highest dose activity change, negative = inhibition, most hits filed as inhibitors | actives 3% (n = 360,000) | AID 485364, 2010; note: nearly all actives have a fitted effect of over 60% in size
#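 TGR 20 nM + NADPH 100 uM (dispensed conc.), cpd preinc 15 min RT; start with NADPH (500 uM addition) then DTNB (15 mM addition). Kinetic TNB absorbance, 405 nm filter. Four-parameter Hill fit across titration.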
# LmPK inh = qHTS Assay for Inhibitors of Leishmania Mexicana Pyruvate Kinase (LmPK); AID 1721, 2009; purified LmPK, Kinase-Glo ATP luminescence, 1 h; Potency, µM (doses to about 57.5 µM), without a hit: at the top dose activity change, negative = inhibition, usual class: inhibitors; actives 0.37% (n = 290,000); Q27686
# Target sequence (Q27686 whole entry, looked up): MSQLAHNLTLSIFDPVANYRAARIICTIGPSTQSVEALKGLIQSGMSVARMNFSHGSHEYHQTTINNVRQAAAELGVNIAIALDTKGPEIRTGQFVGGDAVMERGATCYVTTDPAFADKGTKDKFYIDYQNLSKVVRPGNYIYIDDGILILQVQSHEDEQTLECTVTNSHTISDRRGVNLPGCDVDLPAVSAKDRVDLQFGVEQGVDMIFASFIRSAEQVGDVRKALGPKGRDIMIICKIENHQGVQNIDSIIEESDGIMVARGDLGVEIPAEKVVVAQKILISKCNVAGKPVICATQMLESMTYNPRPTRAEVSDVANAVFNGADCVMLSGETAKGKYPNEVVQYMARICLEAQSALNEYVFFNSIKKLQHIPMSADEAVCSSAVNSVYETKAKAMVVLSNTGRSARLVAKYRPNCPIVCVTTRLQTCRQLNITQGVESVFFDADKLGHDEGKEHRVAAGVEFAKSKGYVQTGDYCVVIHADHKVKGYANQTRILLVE
#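 Purified LmPK (0.1 nM) converted ADP (0.1 mM) to ATP with PEP (0.5 mM) in imidazole buffer pH 7.2 with KCl and MgCl2, 1 h at room temperature. ATP was read by Kinase-Glo luminescence; data normalized to uninhibited and no-enzyme controls.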
# * = called active by the depositor; ? = inconclusive; / = not tested or not shown; [ ] = dose if it differs, or a comment. An excerpt weighted towards active compounds, which were near 3.2% of everything screened. Unless noted, calls come from the whole dose curve; as a rule, active = well fitted curve in the direction sought with a large enough effect; inconclusive = small, poorly fitted or top-dose-only effect, or another doubt; inactive = no such curve, though single readings can be large; an effect the other way counts as inactive or inconclusive. Unless noted, % is set by controls: 0 for no effect and ±100 for the full control effect; potency is the fitted concentration of half-maximal effect.
SMILES,AMA1-RON2 inh,TbPYK inhibitor,RE007 growth inh,Sm TGR block,LmPK inh
CC1(c2nnc(Cc3ccccc3)o2)CC(c2ccc([N+](=O)[O-])cc2)=NO1 (stereo not drawn),-11%,-6%,-21%,6.3µM*,2%
CCc1ccc(S(=O)(=O)c2nnn3c2nc(N(CC)Cc2ccccc2)c2cc(Cl)ccc23)cc1,/,-4%,/,1%,/
O=C(Nc1nc(-c2ccccn2)cs1)c1ccc(-c2ccccc2F)o1,45%,-13%,-22%,25µM*,/
CSc1cccc(NC(=O)C2CCCN(C(=O)c3cnn(-c4ccc(F)cc4)c3-n3cccc3)C2)c1 (stereo not drawn),/,-3%,/,6%,/
COC(=O)c1ccccc1NC(=O)c1nn(C)c2c1COc1ccccc1-2,/,-8%,/,7.1µM*,/
Cc1cc(Cn2nnnc2-c2ccncc2)cc(C)c1O,4%,3%,6%,2.5µM*,4%
CCOCCc1nn2c(=O)cc(COC(=O)c3ccccc3NC(=O)C3CCCCC3)nc2s1,/,-1%,/,2%,/
COc1ccc(-c2cn3c(n2)sc2cc(C(=O)NC(C)C45CC6CC(CC(C6)C4)C5)ccc23)cc1 (stereo not drawn),/,2%,/,6%,/
Cc1ccc(-n2c(-c3cccnc3)n[nH]c2=S)c(C)c1,43%,/,5%[3.69 µM],2%,13µM*
O=C(c1ccc(CS(=O)c2ccccc2Cl)o1)N1CCOCC1 (stereo not drawn),-4%,-10%,5%,32µM*,-16%
COCCn1cc(C(=O)NCc2ccco2)c2c3ccccc3n(C)c2c1=O,-15%,0%,4%,-22%,-1%
COC(=O)[C@]12CCC(C)(C)C[C@@H]1[C@@H]1C(=O)C=C3[C@@]4(C)C=C(C#N)C(=O)C(C)(C)[C@@H]4CC[C@@]3(C)[C@]1(C)CC2,/,1%,/,/,/
Cc1ccc(-n2c(=O)c3c(c4cc(C)ccc4n3C)n(CC(=O)Nc3cc(C)cc(C)c3)c2=O)cc1,/,4%,/,-1%,/
CCOc1ccccc1NS(=O)(=O)c1c(-c2ccc(C)cc2)csc1C(=O)OC,/,1%,/,4%,/
COc1ccc(-c2nc(CN3CCN(C(=O)c4ccco4)CC3)c(C)o2)c(F)c1,6%,3%,-8%,50µM*,3%
C#CCOCCOCCOCCNc1nc(N2CCN(C(=O)CCCCCCCCCCNC(=O)[C@H](CCCCN)n3cc(C[C@@H](C)CC)nn3)CC2)nc(N2CCN(C(=O)CCCCCCCCCCNC(=O)[C@H](CCCN=C(N)N)n3cc(C[C@@H](C)CC)nn3)CC2)n1,?,2%,4%,?,/
COC(=O)c1ccc(CSc2ccc3nnc(-c4ccc(F)cc4)n3n2)o1,-2%,-3%,-9%,-22%,7%[11.5 µM]
C[C@H]1Cc2c(-c3ccccc3)nc3c(c2CO1)CN(C(=O)c1cccnc1)CC3,/,/,/,/,-7%[11.5 µM]
Cc1ccc(N2C(=O)NC(=O)/C(=C\c3ccc([N+](=O)[O-])o3)C2=O)cc1,/,/,/,8.9µM*,-17%
CC(=O)NC(=S)Nc1ccc(NC(=S)NC(=O)c2cccs2)cc1,0%,6%,4%,-26%,-9%
N#Cc1ccc2c(c1)NC(=O)C1CCCN21 (stereo not drawn),8%,-4%,5%,20µM*,0%
COC(=O)N1C(=O)[C@@](c2ccccc2)(C(C)C)N1C(=O)OC,-1%,-8%,-11%,35µM*,-5%
Cn1ccc2c(N3CCCC3)cc3c(c21)C1CCC3O1 (stereo not drawn),?,-9%,-26%,/,/
C=CCNC(=S)NNC(=O)c1ccco1,33%,-4%,3%,/,-1%
CCCNC(=O)CS(=O)(=O)Cc1nc(-c2cccc(OC)c2)oc1C,22%,-1%,-10%,22µM*,-3%

# High-throughput results (PubChem)
